The text below walks through data of PubChem BioAssay AID1347416 (National Center for Advancing Translational Sciences (NCATS), 2020).

In all, about 4,100 compounds went through this assay and about 1,600 (39%) were called active. About 25% were inconclusive and are not listed. Some of the results follow. A number with no mark means an inactive call. The call rests on the fitted dose curve; in most records, active means well fitted inhibition curve with a large enough effect; inconclusive means small, poorly fitted or top-dose-only effect; inactive means no such curve, though single readings can be large or run the other way.
On the % scale 0 is the no-effect control and ±100 the full control effect; potency means the concentration at half of the fitted maximal effect.

The nature of the test: qHTS Validation assay for Inhibitors of Plasmodium falciparum Dd2 growth in vitro. Further: nearly all actives have a fitted effect of over 70% in size. Conditions: P. falciparum Dd2 in RBCs, SYBR Green growth, 72 h; series mostly up to 28.7 µM; activity change, negative = inhibition: at the top concentration. An outline of the steps: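 P. falciparum Dd2-infected red blood cells (2.5% hematocrit, 0.3% parasitemia) grown 72 h at 37 °C under 5% O2 with compounds in a titration, 29 uM to 0.5 nM final. Growth read as SYBR Green-1 fluorescence after ~16 h lysis; artesunate 300 nM as positive control.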
Background: qHTS replaces the single test concentration by a dilution series.
Take `Cc1ccc(NC(=O)CSc2nc(-c3ccco3)cc(C(F)(F)F)n2)c(C)c1`: the “activity change, negative = inhibition” value is -29%.

With `O=C(NCc1ccco1)C1CN(S(=O)(=O)c2ccccc2)CC12CCCCC2` (stereo unspecified), the “activity change, negative = inhibition” value is 4.27%.

As to `CC(C)N(Cc1nc2ccccc2[nH]1)C(C)C`, the “activity change, negative = inhibition” value was -3.28%.

For the compound `CCCC(c1nnnn1CCC(C)C)N1CCC(C(N)=O)CC1` (stereo unspecified), the “activity change, negative = inhibition” value is 12.3%.

As to `O=C(Nc1ccc(Cl)cc1)N1CCn2c(nn(-c3ccc([N+](=O)[O-])cc3)c2=O)C1`, the “activity change, negative = inhibition” value was 26.1%.

For `CCCNC(=O)N1CC(Oc2cccc(-c3nc(-c4ccccc4)no3)c2)C1`, the Potency is 13.3 µM (active).

Consider `CCOCCOC1CCN(S(=O)(=O)c2c(C)noc2C)CC1`, for which the “activity change, negative = inhibition” value is 11.4%.

On to `CN(C)c1nc2c(c(=O)[nH]1)CCN(Cc1ccc(F)cc1Cl)CC2`, for which the Potency is 10.6 µM (active).

Regarding `Cc1cccc(Cn2nnc3c(=O)[nH]c(C4CCCN(C(=O)c5ccc(C(C)(C)C)cc5)C4)nc32)c1` (stereo unspecified), the Potency is 2.66 µM (active).

In the case of `COc1ccc(CN(C)C2CCc3nn(C)c(=O)n3CC2)cc1Cn1cccn1` (stereo unspecified), the “activity change, negative = inhibition” value was 12.6%.

Take `CCOCCCn1c(SCC(=O)NCCCOC)nc2c(sc3ccccc32)c1=O`: the “activity change, negative = inhibition” value was 59%.

In the case of `CCOC(=O)c1c(CN2CCN(CCO)CC2)n(-c2ccccc2)c2cc(Br)c(O)cc12`, the Potency is 5.96 µM (active).

For `CN(C)C(=O)C1CN(C(=O)NC2CCCCC2)CC12CCOCC2` (stereo unspecified), the “activity change, negative = inhibition” value is 13.2%.

`Cn1cnnc1-c1nn(C)c2c1CN(C(=O)c1cc3ccccc3[nH]1)CC2`: the “activity change, negative = inhibition” value is -20.5%.

Take `CC(C)CN(CCNC(=O)c1cc(-c2ccc(Cl)s2)nc2ccccc12)CC(C)C`: the Potency is 7.5 µM (active).

As to `CCCCn1cc(C(=O)c2cc(Br)ccc2O)cc(C#N)c1=O`, the Potency was 13.3 µM (active).

Take `COc1ccc(-c2c(C#Cc3ccsc3)c3cc(-c4cccc5[nH]ccc45)ccc3n2C)cc1`: the Potency is 6.68 µM (active).

`COc1ccc(-c2c3c(nc4sc(C(=O)Nc5ccc(F)cc5)c(N)c24)CC(C)(C)CC3=O)cc1`: the Potency was 0.944 µM (active).

Take `Cc1ccccc1OCC(=O)Nc1ccccc1C(=O)OCc1cc(=O)n2ccsc2n1`: the “activity change, negative = inhibition” value is 39%.

With `O=C1CC(c2ccccc2)N(C(=O)CNC(=O)c2[nH]nc3c2CCc2ccccc2-3)CCCCCCN1` (stereo unspecified), the Potency is 2.99 µM (active).

On to `CC(C)C[C@@H](NC(=O)[C@@H](O)[C@H](N)Cc1ccccc1)C(=O)O`, for which the Potency was 2.99 µM (active).

For the compound `Cc1nnc([C@H]2CCN(Cc3c[nH]c4ccccc34)C2)o1`, the “activity change, negative = inhibition” value was -16.6% [at 57.5 µM].

Take `Cc1cc(N2CCN(C3CCCC3)CC2)n2c(nc3ccccc32)c1C#N`: the Potency was 1.06 µM (active).

For the compound `Cc1cn2nc(C(=O)NCc3ccccc3Cl)cc2c(=O)[nH]1`, the “activity change, negative = inhibition” value was -12.1%.

`CCN1CCN(Cc2ccc(NC(=O)c3ccc(C)c(NC(=O)c4c[nH]c5cc(C(F)(F)F)ccc5c4=O)c3)cc2C(F)(F)F)CC1`: the Potency is 0.531 µM (active).

On to `COc1ccc(-c2cc(-c3ccc(N4CCOCC4)nc3)cn3cncc23)cc1`, for which the Potency is 7.69 µM (active).

In the case of `CC1CCc2cc(F)ccc2N1C(=O)CSc1nnc2c(n1)[nH]c1ccccc12` (stereo unspecified), the Potency was 7.5 µM (active).

`CCCC(C)C(=O)Nc1ncc(S(=O)(=O)c2ccc([N+](=O)[O-])cc2)s1` (stereo unspecified): the Potency is 5.96 µM (active).

As for `CCOC(=O)C1=C(O)/C(=C/c2cc(C)n(-c3ccccc3)c2C)N=C1C`, the “activity change, negative = inhibition” value is -4.25%.

For the compound `O=C(CCc1nc2ccccc2s1)N1CCC(c2nc(C3CCOCC3)no2)CC1`, the “activity change, negative = inhibition” value is -6.71%.

As to `CCC(=O)C1=C(c2ccccc2)N(C(=O)CC)n2c(nnc2-c2ccccc2)S1`, the Potency is 5.96 µM (active).

In the case of `CCOC(=O)c1c(C)oc2nc(C)nc(Nc3ccc(C)c(Cl)c3)c12`, the “activity change, negative = inhibition” value was 0.853%.

On to `O=C(N/N=C(\CC(=O)c1cccs1)C(F)(F)F)c1ccncc1`, for which the “activity change, negative = inhibition” value is 13%.

For `O=C1CO[C@H]2CCN(Cc3ccc(O)cc3)CC[C@@H]2N1c1ccccc1`, the “activity change, negative = inhibition” value was -26.9% [at 43.1 µM].

As to `COc1ccccc1C(=O)NCc1nnc2ccc(-c3ccc(C)cc3)nn12`, the “activity change, negative = inhibition” value is 0%.

`COc1cccc2c(=O)n(CC(=O)NCCc3ccccc3)ccc12`: the “activity change, negative = inhibition” value is 35.5%.

Consider `Cc1ccc(C)c(-c2cc3c(=O)n(CCNC(=O)c4cccc(N(C)C)c4)ccn3n2)c1`, for which the “activity change, negative = inhibition” value was 0.608%.

Take `Cc1cccc(C)c1-n1ncc(C(=O)NCCCN2CCC(C)CC2)c1C1CCN(C(=O)OC(C)(C)C)CC1`: the Potency is 15 µM (active).

Regarding `COc1ccc(C(=O)N2CCc3ccc(C(=O)NCc4ccccn4)cc32)cc1`, the “activity change, negative = inhibition” value was -8.95%.

With `CC(C)CCNC(=O)c1cnc2c(c1)N(C(=O)Cc1cn(C)c3ccccc13)CCC2`, the “activity change, negative = inhibition” value is -13% [at 43.1 µM].

On to `O=[N+]([O-])c1ccc(S(=O)(=O)N2CCn3cccc3C2c2ccc(Br)cc2)cc1` (stereo unspecified), for which the Potency was 5.96 µM (active).

For the compound `COc1ccc(C(=O)NCCn2ccn3nc(-c4cc(C)ccc4C)cc3c2=O)cc1OC`, the “activity change, negative = inhibition” value is -17.3%.

`CCOc1cc(C2c3c(oc4ccccc4c3=O)C(=O)N2Cc2ccc3c(c2)OCO3)ccc1O` (stereo unspecified): the “activity change, negative = inhibition” value was 7.62%.

Regarding `O=C1c2c(nc(CNCc3cccc(F)c3)n2Cc2ccccc2)NCCN1Cc1cccc(Cl)c1`, the “activity change, negative = inhibition” value was -13.6%.

In the case of `CC(=O)c1cccc(N(C(=O)Cn2nnc3ccccc32)C(C(=O)NCc2ccccc2)c2ccc(F)cc2)c1` (stereo unspecified), the “activity change, negative = inhibition” value was 25.6%.

For the compound `COc1ccc(C2C=C(c3ccc(F)cc3)Nc3nc(-c4ccc(Cl)cc4)nn32)cc1` (stereo unspecified), the Potency was 0.75 µM (active).
